High-throughput results: PubChem BioAssay, several laboratories
The list is not random: actives were taken first. Their share in the collection is about 3.5%.
BoNT F protease: BoNT F light chain protease inhibition. Multiplex microsphere protease cleavage assay, flow cytometry. inhibition, % at 10 µM. hit rate 0.22% among 360,000; in the data active means inhibition above about 35%, passing the limit was not always enough; inconclusive means no clear call, values can overlap the other calls
Anthrax LF prot: inhibitors of Bacillus anthracis lethal factor protease; P15917; multiplex microsphere protease cleavage assay, LF; inhibition, % at 10 µM; hit rate 0.12% among 360,000
BoNT-A LC inh2: inhibitors of Botulinum neurotoxin A light chain protease; multiplex microsphere protease substrate cleavage, flow cytometry; inhibition, % at 10 µM; hit rate 0.17% among 360,000; AID 588499
Autofluor counter: compound fluorescence in toxin protease inhibitor counterscreen; compound autofluorescence counterscreen, microsphere flow cytometry; stronger effect = higher value; AID 624483; hit rate 3.1% among 360,000; fluorescence intensity (concentration not given with the values); in the data active means fluorescence intensity above about 16000; inconclusive means no clear call, values can overlap the other calls
BH1578 lux ind: quorum light induction in luxS cqsA deficient V. cholerae. V. cholerae BH1578 lux reporter, luminescence, 6 h. activation, % at 18.7 µM. hit rate 0.16% among 350,000; in the data active means activation mostly above about 9.7%, no sharp cut-off; inconclusive means no clear call, values can overlap the other calls; inactive means mostly below about 3.7%
Large screens that a line does not name were inactive. Unless noted, no stated cut-off is given here; in the data, active means inhibition above about 30%; inconclusive means no clear call, values can overlap the other calls; inactive means below that.

CCOC(=O)c1c(C)[nH]c(C(=O)C(C)Cl)c1C (stereo unspecified)	none
CCn1cc(C(=O)O)c(=O)c2cc(S(=O)(=O)N3CCCCCC3)ccc21	none
CCOC(=O)NC(Nc1sc2c(c1C(N)=O)CCCC2)(C(=O)OCC)C(F)(F)F (stereo unspecified)	BoNT-A LC inh2 inconclusive, Autofluor counter 20183
COc1ccc(CN2CN=C(Nc3nc4ccccc4s3)NC2)cc1	Autofluor counter 23311
CCOC(=O)C(=CNNc1c(C)csc1C(=O)OC)C(=O)OCC	none
O=C(O)c1cccnc1SC1CC(=O)N(CCc2ccccc2)C1=O (stereo unspecified)	Autofluor counter 24601
CCCCSCCCNC(=O)CCCN1C(=O)c2ccccc2Sc2ncccc21	none
Cn1c(SCC(=O)N2CCN(c3ccccc3)CC2)nnc1-c1ccncc1	none
COc1ccc(C(=O)N2CCCCC2)cc1S(=O)(=O)Nc1cccc(C(=O)O)c1	none
COc1nc(OC)nc(N2CCC(C(=O)Nc3cccc4c3CCCC4)CC2)n1	none
CCOC(=O)CCCc1c[nH]c2ccccc12	Autofluor counter 21767
COc1ccc(N2C(=O)c3ccc(C(=O)Nc4ccc(NC(C)=O)cc4)cc3C2=O)cc1	none
O=C(O)C1C2OC(C(Br)C2Br)C1C(=O)O (stereo unspecified)	none
COc1ccccc1-n1cnc2cc(NCc3ccccn3)ccc21	Autofluor counter 22276
CC(C)NC(=O)c1ccc(-c2cc(C(F)(F)F)ccc2Cl)o1	Autofluor counter 22154
C=CCn1c(Cc2cccs2)nnc1SCC(=O)Nc1ccc(OC)cc1	Autofluor counter 16196
CCOc1c(Cl)cc(CNCC(C)C)cc1OC	BoNT-A LC inh2 inconclusive, Autofluor counter 24375
CCOC(=O)c1[nH]c(C)c(C(=O)OCCN2C(=O)c3ccccc3C2=O)c1C	Autofluor counter 20341
CCCn1c(SCC(=O)N2CCN(c3ccc(OC)cc3)CC2)nc2c1c(=O)n(C)c(=O)n2C	Autofluor counter 19577
Cc1c(NS(=O)(=O)N2CCCCC2)c(=O)n(-c2ccccc2)n1C	Autofluor counter 16324
c1ccc2oc(-c3[nH]ncc3CN(Cc3ccncc3)CC3CCCO3)cc2c1 (stereo unspecified)	none
COc1ccc(N2CCN(CCCNC(=O)c3cc4sccc4n3C)CC2)cc1	none
CCn1c(SCC(=O)N2CCCc3ccccc32)nnc1-c1cccs1	Autofluor counter 16895
COc1ccc(/C=C/C(=O)N(CC(C)C)CC(C)C)cc1Br	BoNT-A LC inh2 inconclusive, Autofluor counter 21487
C=CCn1cnc2c(c1=O)c1nc3ccccc3nc1n2/N=C/c1cccc(OC)c1	BoNT-A LC inh2 inconclusive, Autofluor counter 21328
Cc1c(C#N)c2ncnc(-c3ccccc3)c2n1-c1ccccc1	Autofluor counter 23956
Cn1c(-c2ccc3c(c2)OCO3)cnc1N	Autofluor counter 19330
Cc1n[nH]c(=O)nc1NC(C)c1ccccc1 (stereo unspecified)	Autofluor counter 22579
CCCCN1C(=O)/C(=C2\SC(N3CCCCC3)=NC2=O)c2ccccc21	BoNT-A LC inh2 inconclusive, Autofluor counter 23186
C=CC[C@H](CC(=O)NCCO)C(=O)N[C@H](COC(=O)[C@@H](CC=C)Cc1ccc(F)cc1)C(C)(C)C	none
Cc1ccn(CC(=O)O)c(=O)c1	BoNT-A LC inh2 inconclusive, Autofluor counter 22082
CCOc1c(Cl)cc(C(=O)Nc2cccc(C(=O)O)c2)cc1Cl	none
O=C(NCc1ccccn1)c1ccc(Cl)s1	none
O=C(CSc1nc2ccc([N+](=O)[O-])cc2[nH]1)NCCc1ccccc1	Autofluor counter 20820
COC(=O)c1sc(N)c(C(=O)OC)c1COC(=O)C1CC(=O)N(Cc2ccco2)C1 (stereo unspecified)	Autofluor counter 21636
Cn1nc(C(=O)NCc2ccccc2)c2ccccc2c1=O	none
Cc1ccccc1CSCCNC(=O)CSCc1ccc([N+](=O)[O-])cc1	BoNT-A LC inh2 inconclusive, Autofluor counter 21363
CCNc1nc(SCC(=O)Nc2ccc(Cl)c(Cl)c2)nc(N2CCOCC2)n1	none
Cc1ccc(S(=O)(=O)N2[C@@H](c3ccccc3F)C(C(=O)O)=CC[C@H]2c2cccs2)cc1	none
Cc1cccc(OC(C)C(=O)Nc2nccs2)c1 (stereo unspecified)	none
CCC(C(=O)NCc1ccccc1OC)c1ccccc1 (stereo unspecified)	none
Cc1nnc(-c2cccc(Br)c2)c2cn(-c3cccc(Br)c3)nc12	Autofluor counter 34824
CCOc1ccc(N2CC(C(=O)Nc3nnc(Cc4ccc(OC)c(OC)c4)s3)CC2=O)cc1 (stereo unspecified)	none
COC(=O)N/N=C/c1ccc(Oc2ccccc2)cc1	none
CC(=O)c1ccc(NC(=O)c2cnsn2)cc1	none
C/C(=C\C(=O)c1ccc(Cl)cc1)Nc1ccc(N2CCOCC2)cc1	Autofluor counter 16147
Cc1nc(NCC2CCCO2)[nH]c(=O)c1CCC(C)C (stereo unspecified)	none (no result: BH1578 lux ind)
CS(=O)(=O)N1N=C(c2ccccc2)CC1c1ccc2nccnc2c1 (stereo unspecified)	none
Cn1nc(CC(=O)NC2CCCCC2)c2ccccc2c1=O	Autofluor counter 23933
CCOC(=O)c1ccc(NC(=S)NCCCN2CCCCC2)cc1	BoNT-A LC inh2 inconclusive, Autofluor counter 22858
CCC(=O)N(CCc1ccccc1)Cc1cc2cc3c(cc2[nH]c1=O)OCO3	Autofluor counter 21744
Cc1ccc(NC(=O)N(C2CCCCC2)C(C)c2cccnc2)cc1C (stereo unspecified)	none
CS(=O)(=O)N(Cc1ccccc1)c1ccc(C(=O)NCc2ccccc2)cc1	Autofluor counter 22531
CC12CCC(C(=O)NCCCN3CCOCC3)(OC1=O)C2(C)C (stereo unspecified)	Autofluor counter 22515
O=C(N/N=C/c1c(Cl)cccc1Cl)c1cccc(F)c1	none
CCN(C(=O)c1ccnc(C(C)(C)C)c1)c1ccccc1	Autofluor counter 21211
COc1ccc(CNc2nc3ccccc3n2C)c(OC)c1	none
CN1C(=O)CC(N2CCN(C(=O)CN3CCCC3)CC2)C1=O (stereo unspecified)	Autofluor counter 24470
CC(C)CCOC(=O)C1C(c2ccccc2)C(C(=O)O)C1c1ccccc1 (stereo unspecified)	Autofluor counter 25168
Cn1ccc2c(-c3ccc(C(N)=O)cc3)cc3c(c21)C1CCC3O1 (stereo unspecified)	none (no result: BH1578 lux ind)
O=C(CN1CCN(Cc2ccccc2)CC1)c1ccc(Br)cc1	Autofluor counter 21164
COc1nc(OC)nc(N2CCC(C(=O)NCc3ccco3)CC2)n1	Autofluor counter 19494
CCOC(=O)c1[nH]c(C)c(C(=O)Nc2ccc(C)c(F)c2)c1C	none
CC1=C(C(=O)Nc2ccccc2)C(c2cc(CN3CCOCC3)cs2)C2=C(CCCC2=O)N1 (stereo unspecified)	none
CC(=O)Cc1nsc(NC(=O)c2ccc(-c3cc(C(F)(F)F)ccc3Cl)o2)n1	none
C/C=C/c1ccc(OCCSc2nc(C)cc(=O)[nH]2)c(OC)c1	Autofluor counter 17582
CC(=O)NCCn1c(SCc2cc(F)ccc2F)nc2ccccc2c1=O	BoNT-A LC inh2 inconclusive, Autofluor counter 21737
